# Assay results reported in PubChem BioAssay AID1117361 (Southern Research Institute, 2015).
# Hit rate of the full screen: of about 3,600 compounds, about 900 (25%) were called active. How the calls were made is not given here. Only a sample is shown. Where a call stands in place of a potency, no number is given. Potency and affinity values are given separately.
# Target: Protein Tat (Human immunodeficiency virus type 1 group M subtype B (isolate HXB2)) (UniProt P04608)
# Experiment: HIV-1 Tat–TAR interaction blockers – biochemical, fluorescence polarization, FAM-labeled TAR RNA, counter-screen for Vif-APOBEC3G degradation inhibitor project, dose response (AID 1117361)
# Conditions: Tat-TAR RNA binding; series mostly up to 100 µM
row,Structure (SMILES),outcome
1,CC(C)OC(=O)CSc1nnc(-c2ccccn2)n1-c1ccccc1,inactive
2,C/C(CC1CC2=C(CC1(C)C)C(C)(C)CCC2)=N\NC(N)=S (configuration not stated),inactive
3,Cc1ccc(NC(=S)NNc2ncc(C(F)(F)F)cc2Cl)cc1,inactive
4,Cc1nc(NC(=O)COC(=O)CCS(=O)(=O)c2ccccc2Cl)c(Cl)cc1Cl,inactive
5,O=c1c2cnn(-c3ccccc3Cl)c2ncn1Cc1cccnc1,inactive
6,CC1=CC(C)C2C(=O)N(CCCN(C)C)C(=O)C2C1 (configuration not stated),inactive
7,COc1ccc(Nc2nc(N)nc(CSC(=S)N3CCN(c4ccccc4)CC3)n2)cc1,inactive
8,Cc1nc(C)c(C(=O)OCC(=O)Nc2ccc(C)c(C)c2)s1,inactive
9,O=C(N/N=C/C1CC=CCC1)c1ccccc1O (configuration not stated),inactive
10,O=C(Cn1cc2c(n1)CCCC2)N1CCCc2ccccc21,inactive
11,CCc1cccc(CC)c1-n1c(SCC(=O)N2CCCc3ccccc32)nc(O)cc1=O,inactive
12,O=C(Cn1ncc2c(=O)oc3ccccc3c21)N1CCCc2ccccc21,inactive
13,Cc1onc(-c2ccccc2)c1C(=O)N1CCCc2ccccc21,inactive
14,Cc1nnc(SCC(=O)NCc2cccs2)[nH]c1=O,inactive
15,COc1ccc(C(CNCC(=O)Nc2ccccc2F)N(C)C)cc1 (configuration not stated),inactive
16,O=[N+]([O-])/C(C(Cl)=C(Cl)Cl)=C(/NC1CC1)Sc1ccccc1,inactive

row,Structure (SMILES),outcome
1,O=C1CCCN1c1ccc(S(=O)(=O)N2CCC(c3ccccc3)CC2)cc1,inactive
2,N#C/C(=C/c1cc(Br)cs1)C(=O)NCC1CCCO1 (configuration not stated),inactive
3,O=C(COc1ccc(Cl)cc1)N1CCN(S(=O)(=O)c2ccc(Cl)cc2)CC1,inactive
4,Cc1ccc(Cl)cc1N1CCN(C(=O)Cc2cn(C)c3ccccc23)CC1,inactive
5,CC(C)Cn1nc(NC(=O)C(C)(C)C)c2cc3ccccc3nc21,inactive
6,Cc1ccc(C(=O)NNS(=O)(=O)c2ccc(F)cc2)cc1,inactive
7,O=C(CN1CCN(c2ccccc2O)CC1)Nc1ccc2c(c1)CCC2,inactive
8,O=[N+]([O-])c1ccc(NCCCNS(=O)(=O)c2ccc(Cl)cc2)c(Cl)c1,inactive
9,COc1cc([N+](=O)[O-])c(N2CCOCC2)c([N+](=O)[O-])c1OC,inactive
10,O=S(=O)(NCC1CCCO1)c1cc(Br)c(Br)s1 (configuration not stated),inactive
11,CCCOC(=O)/C(C(N)=NCc1ccccc1)=C(\O)OCCC,inactive
12,O=C1CCCC2=C1C(c1cccs1)n1ncnc1N2 (configuration not stated),inactive
13,Cc1cc(C)n2nc(SCC(=O)Nc3ccc(F)cc3)nc2n1,inactive
14,Cc1nnc(NCCc2ccccc2)n(N)c1=O,inactive
15,O=C(CCOc1ccccc1)NCC(c1ccco1)N1CCCCC1 (configuration not stated),inactive
16,O=C(NCC(c1ccco1)N1CCCC1)c1cccc(S(=O)(=O)N2CCCCC2)c1 (configuration not stated),inactive
